Results on 40 compounds are retold here after PubChem BioAssay (NCATS).

SMILES strings stand for the structures. Results filed as inconclusive are left out. Where a call stands in place of a potency, no number is given. Active and inactive are the calls of the source. The call rests on the fitted dose curve; in most records, active means well fitted cell-killing curve with a large enough effect; inconclusive means small, poorly fitted or top-dose-only effect; inactive means no such curve, though single readings can be large or run the other way.
Potency means the concentration at half of the fitted maximal effect.

A short description of this experiment: Cell Viability - LYMP2-001 (AID 921). Further: nearly all actives have a fitted effect of over 70% in size. As to conditions: LYMP2-001 lymphoblastoid cell viability; series mostly up to 92.2 µM. From the text: NIH Chemical Genomics Center [NCGC]
NIH Molecular Libraries Screening Centers Network [MLSCN]
National Institutes of Environmental Health Sciences [NIEHS]
National Toxicology Program [NTP]
We have developed a 1536-well cell-based assay for quantitative high throughput screening (qHTS) against a number of cell lines to determine in vitro cytotoxicity of small molecules. This particular assay uses a human lymphoblastoid cell line (LYMP2-001) purchased from Coriell Institute for Medical Research.
NCGC Assay Protocol Summary:
The CellTiter-Glo luminescent cell viability assay (Promega) is a homogeneous method to measure the number of viable cells in culture. The end point readout of this assay is based on quantitation of intracellular ATP, an indicator of metabolic activity, using the luciferase reaction. Luciferase catalyzes the oxidation of beetle Luciferin to oxyluciferin and light in the presence of ATP. The luminescent signal is proportional to amount of ATP present.
Using the CellTiter-Glo luminescent cell viability assay, the amount of cellular ATP was measured in the lymphoblastoid cell line with complete culture medium following compound treatment for 24 hours. The assay was performed in opaque white Kalypsys 1536-well plates. In the screen, tetraoctylammonium bromide was used as positive control. Library compounds were measured for their ability to cause acute toxicity in the cell line, as reflected by a decrease in intracellular ATP levels, in a concentration-dependent manner. […] AC50 values were determined from concentration-response data modeled with the standard Hill equation.
qHTS protocol for CellTiter Glo lymphoblastoid cellular assay
[Step] [Parameter] [Value] [Description]
1. Reagent; 5 uL; 2500 lymphoblastoid cells/well
2. Time; 5 hr; 37 C incubation
4. Controls; 23 nL; Tetraoctylammonium bromide 6.4pM to 92 uM
5. Time; 24 hr; 37 C incubation
6. Reagent; 5 uL; CellTiter Glo reagent
7. Time; 30 min; Room Temperature
8. Detection; Luminescence; Viewlux plate reader
Keywords: cell viability, cytotoxicity, lymphoblastoid cell line, luminescence, NTPHTS, NTPHTS_NCGC, NIEHS, DSSTox, MLSMR, MLSCN, NIH Roadmap, qHTS, NCGC
`O=NO`: the Potency result was “inactive”.
For the compound `C=CCOC(=O)c1ccccc1C(=O)OCC=C`, the Potency entry is “inactive”.
For `COc1ccc2nc(N)sc2c1` the value was “inactive”; for `C[C@H](CCC(=O)O)[C@H]1CC[C@H]2[C@@H]3CC[C@@H]4C[C@H](O)CC[C@]4(C)[C@H]3CC[C@]12C`, “inactive”; for `S=C1NC=NC2N=CNC12` (stereo not given), “inactive”.
`O=C(O)c1ccc(O)cc1O`: the Potency entry was “inactive”.
As to `CC(C)=CCCC(C)CCO` (stereo not given), the Potency entry was “inactive”.
For `CCCCCCCCO` the value was “inactive”; for `c1ccc2c(c1)c1cccc3ccc4cccc2c4c31`, “inactive”; for `Clc1cc(Cl)c(Cl)c(Cl)c1Cl`, “inactive”.
For `O=C(O)c1ccccc1C(c1ccc(O)cc1)c1ccc(O)cc1` the value was “inactive”; for `CCCN(CCC)C(=O)SCC`, “inactive”.
With `O=S(=O)(O)c1ccccc1` the entry was “inactive”; with `COC(=O)c1ccc(C)cc1`, “inactive”.
For `COc1c2ccoc2cc2oc(=O)ccc12`, the Potency result was “inactive”.
For `Nc1ccc(S(=O)(=O)O)cc1` the value was “inactive”.
With `O=C1CCc2ccccc2O1` the entry was “inactive”; with `O[C@@H]([C@H](O)[C@@H](O)CBr)[C@@H](O)CBr`, “inactive”.
For `CCCCCCCCCCCCCCC1CO1` (stereo not given) the value was “inactive”.
Take `C=CC(=O)OCCOCCOCCOCCOC(=O)C=C`: the Potency is 15.8 µM (active).
Consider `CCCCCCCCCCCCCC(=O)O`, for which the Potency entry was “inactive”.
With `Cc1ccc([N+](=O)[O-])cc1N` the entry was “inactive”; with `Cc1cccc([N+](=O)[O-])c1C`, “inactive”.
For `O=C(O)CC(C(=O)O)C(CC(=O)O)C(=O)O` (stereo not given) the value was “inactive”; for `C/C=C\c1ccc(OC)cc1`, “inactive”; for `CCC(C)c1ccccc1O` (stereo not given), “inactive”.
Regarding `CCC(O)OC(O)CC` (stereo not given), the Potency entry is “inactive”.
For `Cc1ccccc1C` the value was “inactive”.
With `O=[N+]([O-])c1cccc(Cl)c1Cl` the entry was “inactive”; with `C=C(C)C1CC=C(C)C(O)C1` (stereo not given), “inactive”; with `COc1ccc(/C=C/c2cc(OC)cc(=O)o2)cc1`, “inactive”.
For `CN(C)C=O`, the Potency entry was “inactive”.
For `Cc1ccc([N+](=O)[O-])c(C)c1`, the Potency result was “inactive”.
For `OCCNCCO` the value was “inactive”.
For `C1OCOCO1` the value was “inactive”; for `Clc1cc(Cl)c(Cl)cc1Cl`, “inactive”.
For `COC(=O)CCCCC(=O)OC` the value was “inactive”.
For `CC12CCC(CC1=O)C2(C)C` (stereo not given), the Potency entry was “inactive”.
Turning to `COc1cc(/C=C/c2ccccc2)oc(=O)c1`, the Potency result is “inactive”.
For `COCC(=O)O` the value was “inactive”.
